In ChEMBL document CHEMBL4296182, “CO-ADD screening of NIH NCI Diversity Set V” one finds Inhibition data, which are given here for 39 compounds.

Molecules are shown by their SMILES. Measured potencies and affinities stand elsewhere.

In general, Inhibition refers to the drop in the measured response relative to a control, in per cent.

In one experiment the test system is Klebsiella pneumoniae. As to conditions: Concentration 20 uM; ASSAY_TEST Inhibition of Bacterial Growth; detection method Absorption (OD600); MEDIA CAMHB; plate type 384well; NBS; CORNING #3640; time 18 hr.
For `c1ccc2c(c1)Oc1cccc3cccc-2c13`, the Inhibition is reported as 8.47%.

Regarding `CC(=O)Nc1ccc(OC(=O)Oc2ccc(NC(C)=O)cc2)cc1`, the Inhibition is 22.87%.

Take `COc1cccc2nc3cc(C)c(C)cc3nc12`: the Inhibition was determined as 1.37%.

In the case of `COc1ccc(-c2cc(-c3ccccc3)c(-c3ccccc3)nn2)cc1`, the Inhibition is -1.34%.

`CCOC(=O)/C(C#N)=C\c1c[nH]c2ccccc12`: the Inhibition worked out at 2.71%.

As to `Cc1nc([N+](=O)[O-])cn1-c1nc2ccccn2c1[N+](=O)[O-]`, the Inhibition is listed as 11.88%.

Regarding `CN1C=C/C(=C/[N+](=O)[O-])N(C)C1=O`, the Inhibition amounted to 0.88%.

With `Cc1ccc(S(=O)(=O)Oc2cc(N)c3c(n2)CCC3)cc1`, the Inhibition came out at 9.4%.

On to `O=C(Cn1ccc(=O)[nH]c1=O)Nc1nccs1`, for which the Inhibition was 12.12%.

The test system of the next experiment is Candida albicans. As to conditions: 20 µM.
Consider `CC(=O)OCc1cc(-c2nc3ccccc3nc2O)nn1-c1ccc(Cl)cc1`, for which the Inhibition amounted to 4.91%.

As for `Cc1n[nH]c2nc(N)nn2c1=O`, the Inhibition was -3.85%.

As for `Cc1ccc(/N=N/c2c(O)c3ccccc3[nH]c2=O)c(S(=O)(=O)N(C)C)c1`, the Inhibition was -0.31%.

For the compound `Cc1ccc(/N=N\c2c(O)ccc3[nH]nnc23)cc1`, the Inhibition turned out to be 13.2%.

As to `O=C(O)c1ccccc1-c1ccccc1C(=O)Nc1ccc2c(c1)nc(O)c1ccccc12`, the Inhibition was found to be 7.22%.

`CC(C)NC(=O)Nc1cccc(Cl)c1`: the Inhibition was -1.88%.

As for `COC1OCC(O)C(NC(=O)N(C)N=O)C1O` (configuration not stated), the Inhibition amounted to 5.35%.

On to `CCOC(CNCc1cc(C)c2[nH]c3ccccc3c2c1C)OCC`, for which the Inhibition amounted to 1.3%.

On to `O=C(c1ccc(O)cc1)c1ccc(C(=O)c2ccc(O)cc2)cc1`, for which the Inhibition was 3.86%.

On to `CCN(CC)Cc1cc2[nH]c3c4ccc(Cl)cc4ncc3c2cc1OC`, for which the Inhibition was -0.29%.

Consider `OC(COc1cccc2ccccc12)CN1CCN(c2ccccc2Cl)CC1` (configuration not stated), for which the Inhibition came out at 3.81%.

Turning to `CC(=O)OCCN1c2ccccc2Sc2cnccc21`, the Inhibition is 1.65%.

Turning to `Cc1ccc(C2C=CC(C#N)=CN2Cc2ccccc2)cc1` (configuration not stated), the Inhibition is -1.48%.

Take `c1ccc(-c2nc[nH]c2-c2ccccc2)cc1`: the Inhibition was -1.64%.

Take `COc1cccc2c1C(CO)N1C(C#N)C3CC(C(=O)O)C(C1C2)N3C` (configuration not stated): the Inhibition was 4.33%.

On to `CC(=O)Nc1ccc(S(=O)(=O)N/N=c2/sc3ccccc3n2C)cc1N`, for which the Inhibition is -0.64%.

As to `COc1cc(-c2ccc(NC(=O)NC3CC3)c(OC)c2)ccc1NC(=O)NC1CC1`, the Inhibition is 3.52%.

Turning to `CCCc1cc(=O)oc2c3c(c4c(c12)OC(C)(C)C=C4)OC(C)[C@H](C)[C@@H]3O` (some centres not stated), the Inhibition was 7.97%.

Turning to `Cc1ccc(-c2cssc2=S)cc1`, the Inhibition is 13.1%.

Regarding `Cc1ccc(NC(=O)Nc2c(Cl)cccc2Cl)cn1`, the Inhibition turned out to be 3.4%.

Regarding `COc1cc(-c2ccc(Nc3ccccc3C(=O)O)c(OC)c2)ccc1Nc1ccccc1C(=O)O`, the Inhibition was -0.13%.

As to `Cc1ccc(Nc2c(O)ncnc2O)cc1C`, the Inhibition is 0.31%.

For `O=[N+]([O-])C1C(c2ccccc2)C12c1ccccc1-c1ccccc12` (configuration not stated), the Inhibition is -1.91%.

As to `COc1cc2c(O)cc(C(=O)O)c(-c3cc(OC)c(OC)c(OC)c3)c2cc1OC`, the Inhibition is -0.33%.

Consider `COc1cc(NCc2ccccc2O)c2ncccc2c1`, for which the Inhibition came out at 4.54%.

On to `Sc1nc2ccccc2n2cccc12`, for which the Inhibition was 17.9%.

Turning to `OCc1ncc(-c2ccccc2)s1`, the Inhibition was 2.13%.

With `COC1OC(O)C(NC(=O)C(F)(F)F)CC1O` (configuration not stated), the Inhibition worked out at 3.69%.

For `O=C(O)C1CCC(=O)N1C(=O)OCc1ccccc1` (configuration not stated), the Inhibition is -1.6%.

In the case of `COc1ccc2nc3cc(Cl)ccc3c(Nc3cc(C(C)C)c(O)cc3C)c2c1`, the Inhibition was -0.84%.

For the compound `c1ccc2c(c1)Oc1cccc3cccc-2c13`, the Inhibition was determined as 7.02%.

Turning to `CC(=O)Nc1ccc(OC(=O)Oc2ccc(NC(C)=O)cc2)cc1`, the Inhibition turned out to be 5.36%.

With `COc1cccc2nc3cc(C)c(C)cc3nc12`, the Inhibition is 1.48%.

In the case of `COc1ccc(-c2cc(-c3ccccc3)c(-c3ccccc3)nn2)cc1`, the Inhibition is 2.55%.

For `CCOC(=O)/C(C#N)=C\c1c[nH]c2ccccc12`, the Inhibition came to 3.53%.

Turning to `Cc1nc([N+](=O)[O-])cn1-c1nc2ccccn2c1[N+](=O)[O-]`, the Inhibition was 4.75%.

On to `CN1C=C/C(=C/[N+](=O)[O-])N(C)C1=O`, for which the Inhibition came to 1.05%.

As for `Cc1ccc(S(=O)(=O)Oc2cc(N)c3c(n2)CCC3)cc1`, the Inhibition turned out to be 1.38%.

`O=C(Cn1ccc(=O)[nH]c1=O)Nc1nccs1`: the Inhibition turned out to be 0.84%.

A further experiment concerns Cryptococcus neoformans. As to conditions: Concentration 20 uM; ASSAY_TEST Inhibition of Fungal Growth; detection method Resazurin; Absorption (OD600-OD570); plate type 384well; NBS; CORNING #3640.
Consider `CC(=O)OCc1cc(-c2nc3ccccc3nc2O)nn1-c1ccc(Cl)cc1`, for which the Inhibition came out at 44.96%.

As to `Cc1n[nH]c2nc(N)nn2c1=O`, the Inhibition was -10.19%.

With `Cc1ccc(/N=N/c2c(O)c3ccccc3[nH]c2=O)c(S(=O)(=O)N(C)C)c1`, the Inhibition is -5.24%.

With `Cc1ccc(/N=N\c2c(O)ccc3[nH]nnc23)cc1`, the Inhibition was -12.82%.

As to `O=C(O)c1ccccc1-c1ccccc1C(=O)Nc1ccc2c(c1)nc(O)c1ccccc12`, the Inhibition is given as -6.01%.

Turning to `CC(C)NC(=O)Nc1cccc(Cl)c1`, the Inhibition is listed as -9.01%.

`COC1OCC(O)C(NC(=O)N(C)N=O)C1O` (configuration not stated): the Inhibition was -2.94%.

As to `CCOC(CNCc1cc(C)c2[nH]c3ccccc3c2c1C)OCC`, the Inhibition is given as -11.65%.

On to `O=C(c1ccc(O)cc1)c1ccc(C(=O)c2ccc(O)cc2)cc1`, for which the Inhibition was -7.33%.

Consider `CCN(CC)Cc1cc2[nH]c3c4ccc(Cl)cc4ncc3c2cc1OC`, for which the Inhibition is on record as -5.75%.

As to `OC(COc1cccc2ccccc12)CN1CCN(c2ccccc2Cl)CC1` (configuration not stated), the Inhibition is -4.59%.

`CC(=O)OCCN1c2ccccc2Sc2cnccc21`: the Inhibition is -8.61%.

Turning to `Cc1ccc(C2C=CC(C#N)=CN2Cc2ccccc2)cc1` (configuration not stated), the Inhibition was -7.94%.

Consider `c1ccc(-c2nc[nH]c2-c2ccccc2)cc1`, for which the Inhibition is reported as -10.72%.

With `COc1cccc2c1C(CO)N1C(C#N)C3CC(C(=O)O)C(C1C2)N3C` (configuration not stated), the Inhibition is on record as -4.3%.

On to `CC(=O)Nc1ccc(S(=O)(=O)N/N=c2/sc3ccccc3n2C)cc1N`, for which the Inhibition was -8.3%.

In the case of `COc1cc(-c2ccc(NC(=O)NC3CC3)c(OC)c2)ccc1NC(=O)NC1CC1`, the Inhibition is on record as -5.24%.

Consider `CCCc1cc(=O)oc2c3c(c4c(c12)OC(C)(C)C=C4)OC(C)[C@H](C)[C@@H]3O` (some centres not stated), for which the Inhibition is -3.22%.

Regarding `Cc1ccc(-c2cssc2=S)cc1`, the Inhibition turned out to be 11.55%.

For `Cc1ccc(NC(=O)Nc2c(Cl)cccc2Cl)cn1`, the Inhibition turned out to be 18.5%.

For the compound `COc1cc(-c2ccc(Nc3ccccc3C(=O)O)c(OC)c2)ccc1Nc1ccccc1C(=O)O`, the Inhibition is -0.24%.

Take `Cc1ccc(Nc2c(O)ncnc2O)cc1C`: the Inhibition is on record as 16.78%.

`O=[N+]([O-])C1C(c2ccccc2)C12c1ccccc1-c1ccccc12` (configuration not stated): the Inhibition is on record as -10.55%.

As for `COc1cc2c(O)cc(C(=O)O)c(-c3cc(OC)c(OC)c(OC)c3)c2cc1OC`, the Inhibition is recorded as -9.59%.

Turning to `COc1cc(NCc2ccccc2O)c2ncccc2c1`, the Inhibition was -12.51%.

On to `Sc1nc2ccccc2n2cccc12`, for which the Inhibition is -1.74%.

Consider `OCc1ncc(-c2ccccc2)s1`, for which the Inhibition is given as -4.82%.

On to `COC1OC(O)C(NC(=O)C(F)(F)F)CC1O` (configuration not stated), for which the Inhibition is reported as -8.11%.

As to `O=C(O)C1CCC(=O)N1C(=O)OCc1ccccc1` (configuration not stated), the Inhibition was -3.17%.

For the compound `COc1ccc2nc3cc(Cl)ccc3c(Nc3cc(C(C)C)c(O)cc3C)c2c1`, the Inhibition was -12.42%.

Regarding `c1ccc2c(c1)Oc1cccc3cccc-2c13`, the Inhibition is recorded as -13.12%.

Take `CC(=O)Nc1ccc(OC(=O)Oc2ccc(NC(C)=O)cc2)cc1`: the Inhibition is reported as -3.28%.

`COc1cccc2nc3cc(C)c(C)cc3nc12`: the Inhibition was -8.3%.

As for `COc1ccc(-c2cc(-c3ccccc3)c(-c3ccccc3)nn2)cc1`, the Inhibition is -12.46%.

As for `CCOC(=O)/C(C#N)=C\c1c[nH]c2ccccc12`, the Inhibition is recorded as 2.4%.

On to `Cc1nc([N+](=O)[O-])cn1-c1nc2ccccn2c1[N+](=O)[O-]`, for which the Inhibition is recorded as -6.88%.

On to `CN1C=C/C(=C/[N+](=O)[O-])N(C)C1=O`, for which the Inhibition is on record as -5.15%.

With `Cc1ccc(S(=O)(=O)Oc2cc(N)c3c(n2)CCC3)cc1`, the Inhibition is on record as -7.75%.

Consider `O=C(Cn1ccc(=O)[nH]c1=O)Nc1nccs1`, for which the Inhibition is on record as -10.28%.
